Where “and” joins values, the source holds several entries; their conditions need not be identical. Equal entries are not always repeated. The full ranking holds about 13,000 compounds; the median of “IFI” is about 4, and the highest 2% start at about 17. Only a selection was taken, and the highest values are over-represented in it overall.

A short description of the experiment: GSK_TCMDC: Inhibition Frequency Index (IFI). The number of non-kinase HTS assays where a compound showed > 50 % inhibition, expressed as a percentage of the number of such assays in which the compound was tested. The class given is functional.
Consider `Cc1cccc(CNc2nc(C)cc(N[C@@H](Cc3ccccc3)C(=O)NC3CCCC3)n2)c1`, for which the IFI came to 27.3%.
In the case of `COc1ccccc1NC(=O)Nc1cccc(-c2cccc(-c3nc4cccc(C)c4[nH]3)c2)c1`, the IFI was determined as 3.03%.
With `Oc1ccc(CCNc2nc(NCc3ccccc3-c3ccc(C(F)(F)F)cc3)nc(N3CCNCC3)n2)cc1` the figure was 13.1%.
Compound `O=[N+]([O-])c1ccc2nc(Nc3cccc(C(F)(F)F)c3)c(Nc3cccc(C(F)(F)F)c3)nc2c1` registered an IFI of 5.88%.
With `CCOc1ccc2nc3cc(NC(=O)c4ccco4)ccc3c(N)c2c1` the figure was 20.5%.
With `O=C(/C=C/c1ccc(Cl)c(Cl)c1)NCCCCCN1CCCC(CNC(=O)Nc2ccc(C(F)(F)F)cc2)C1` (configuration not stated) the figure was 17.7%; with `FC(F)(F)c1ccccc1OCc1cc(-c2ccncc2)c(COc2ccccc2C(F)(F)F)cc1C1=CCNCC1`, 10.6%; with `CC(C)N1CCC(N(Cc2ccc(-c3ccc(Cl)cc3)cc2)C(=O)Cn2c(CCc3cccc(F)c3F)nc(=O)c3ccccc32)CC1`, 7.8%.
With `Oc1ccc(CCNc2nc(N/N=C/c3ccc(Cl)cc3)nc(N3CCNCC3)n2)cc1` the figure was 0.75%; with `C[C@H](Cc1ccc(S(=O)(=O)c2ccc(C[C@@H](C)NC[C@H](O)c3cccc(Cl)c3)cc2)cc1)NC[C@H](O)c1cccc(Cl)c1`, 22.7%; with `COc1ccccc1CCNC(=O)c1cnc(N2CCN(c3ccncc3)CC2)c(Cl)c1`, 10.4%.
The compound `Cn1c(=O)c2cc(C(=O)NCCCN3CCCCCC3)sc2c2ccccc21` returned an IFI of 3.23%.
The compound `c1ccc(CCNc2ncnc3c2[nH]c2ccccc23)cc1` had an IFI of 23.9%.
With `Cc1ccc(OCC2CCN(c3ncc(C(=O)NC4CC4)cc3Cl)CC2)cc1` the figure was 0%.
With `CNC(=O)C1Cc2c([nH]c3cc(Br)ccc23)C2(CCN(CCc3ccccc3)CC2)N1` (configuration not stated) the figure was 7.86%.
With `CCOc1cc(C(=O)NC2CCN(Cc3ccccc3)C2)ccc1-c1nc2cc(Cl)ccc2[nH]1` (configuration not stated) the figure was 2.14%.
`CC1(CCc2ccccc2)N=C(N)N=C(N)C1c1ccc(Cl)c(Cl)c1` (configuration not stated) displayed an IFI of 2.94%.
With `CCCCCCCn1c(=N)n(CC(O)c2ccc(Cl)c(Cl)c2)c2ccccc21` (configuration not stated) the figure was 17.6%; with `CCCCOc1cc2c(cc1OCC)C(C=Cc1ccc(Cl)cc1Cl)=NCC2`, 6.67%; with `CC[C@H](C)CNC(=O)c1cccc(-c2ccc(CN3CCC(N4CCCC4)CC3)cc2)n1`, 9.09%.
`O=C(Nc1ccc(C(F)(F)F)cc1)c1cc(Cl)cc2nc(C(F)(F)F)[nH]c12` gave an IFI of 23.4%.
With `CS(=O)(=O)c1cccc2sc(N3CCN(C(=O)c4ccc([N+](=O)[O-])o4)CC3)nc12` the figure was 4%; with `CO/C(=C\C=C\c1cc2cc(Cl)c(Cl)cc2[nH]1)C(=O)NCCCN1CCN(c2cccc(Cl)c2)CC1`, 8.27%.
With `Cc1cc(=O)c(-c2ccc(Oc3cccc(C(F)(F)F)c3)cc2)c(C)[nH]1` the figure was 2.56% and 2.24%; with `CCCc1cc(=O)[nH]c(-n2nc(C)cc2NC(=O)C(CC)c2ccccc2)n1` (configuration not stated), 18.5%; with `Nc1c2c(nc3ccc(NC(=O)c4ccccc4)cc13)CCCC2`, 2.86%.
With `CN1CCCC(CN2CCN(Cc3cccc(-c4ccc(-c5nc6ccccc6[nH]5)s4)c3)CC2)C1` (configuration not stated) the figure was 5.63%.
